# Reference: PubChem BioAssay AID2326 (National Center for Advancing Translational Sciences (NCATS), 2010)
# About 1,100 (0.41%) of roughly 270,000 compounds were called active. Inconclusive results (about 3%) are left out. The call rests on the fitted dose curve. Shown is part of a subset that was picked to be rich in actives. Entries that show only a call come without a potency.
# Assay: qHTS Assay for Inhibitors of Influenza NS1 Protein Function; further: actives are rising curves; nearly all actives have a fitted effect of over 50% in size
# Conditions: series mostly up to 46.1 µM
# Description: NIH Chemical Genomics Center [NCGC]
# NIH Molecular Libraries Probe Centers Network [MLPCN]
# Assay Submitter (PI): Daniel Engel
# Influenza is a world-wide public health problem and emerging forms of the virus have the potential to cause a pandemic of equal or greater magnitude to the outbreaks recorded in 1918, 1957 or 1968. Vaccine development is proceeding and there also exist two classes of anti-influenza compounds. However these therapeutic modalities are neither fully effective nor widely enough available to fulfill global needs. In addition their potential usefulness against newly emergent strains is not known. Efforts are needed to develop novel agents against influenza virus, including broad-spectrum agents. Identification of small molecules that inhibit NS1 function either directly or by interfering with specific cellular pathways may be a key to increasing our defense against the virus.
# We have miniaturized and optimized a cell based assay in which NS1 from influenza A is expressed in the budding yeast S. cerevisiae. NS1 is a multi-functional protein that counters the host innate immune response and facilitates viral versus cellular gene expression. Expression of NS1 causes a pronounced slow growth phenotype in yeast due to its intrinsic molecular activities. Small molecules that suppress the slow growth phenotype can be identified by a straightforward growth recovery assay using optical density (OD) as the measurement. The same yeast strain not expressing NS1 was used as positive control in the yeast growth recovery assay.
# The yeast S. cerevisiae control and NS1 expressing cells were kindly supplied by laboratory of Dr. Daniel Engel, University of Virginia. Yeast starter cultures were stored in single use aliquots at -80C.
# 1. Yeast culture medium per liter: 1.2 g Yeast Nitrogen Base (w/out amino acids and Ammonium Sulphate), 5.0g Ammonium Sulphate, 0.77g -URA DO (drop-out) Supplement, adjust pH to 6.0. Adjust to 2% glucose prior to inoculating with yeast.
# 2. Yeast assay medium: 1.2 g Yeast Nitrogen Base (w/out amino acids and Ammonium Sulphate), 5.0g Ammonium Sulphate, 0.77g -URA DO (drop-out) Supplement, adjust pH to 6.0. Adjust to 2% D-galactose prior to inoculating with yeast.
# 1. Inoculate 100 mls of yeast culture medium with 1 ml of frozen yeast aliquote. Incubate overnight at 30C, 250RPM.
# 2. Harvest overnight culture at 4000 RPM and wash pellet with 15 mls H2O 3x.
# 3. Re-suspend washed pellet in 10 mls of yeast assay medium.
# 4. Prepare a 1:100 dilution of re-suspended culture in yeast assay medium.
# 5. Dispense 3.5 ul per well of reagents in step 4 in columns 2-48 in a black clear bottom 1536 well plate.
# 6. Dispense 3.5 ul per well of yeast assay medium in column 1 only.
# 7. Transfer 23 nl of compound per well.
# 8. Dispense 3.5 ul per well of yeast assay medium in columns 1-48.
# 9. Read plate using Viewlux protocol for optical density 600 (OD600) using excitation filter 600nm.
# Potency means the concentration at half of the fitted maximal effect.
row,Structure (SMILES),Potency
1,CC1CCN(C2=NC(=O)/C(=C/c3ccc(O)cc3)S2)CC1,inactive
2,COc1ccc(C(C(=O)NC2CCCCC2)N(C(=O)Cc2c[nH]c3ccccc23)c2ccccc2)cc1OC (stereo not drawn),11.2 µM (active)
3,COCCCNC(=S)N1CCN(c2nc(-c3cccc(OC)c3)cs2)CC1,inactive
4,CCc1ccc(C(=O)OCC(=O)Nc2cccc(S(=O)(=O)NC3=NCCCCC3)c2)cc1,inactive
5,COc1ccc(NC(=O)CSc2nc3ccccc3c(=O)n2C)cc1,inactive
6,O=C(O)CC(CC(=O)N1CCOCC1)c1ccccc1 (stereo not drawn),inactive
7,CCOC(=O)CC1(NC(=O)c2cc(COc3cncc(Cl)c3)on2)CCCCC1,inactive
8,Cc1cc(C)nc(NC(=O)C(C)N2C(=O)c3ccccc3C2=O)n1 (stereo not drawn),inactive
9,Cc1cc2cc(CNC(=O)c3cccs3)ccc2[nH]1,7.08 µM (active)
10,CCC(NC(=O)c1cc(COc2ccc(F)c(F)c2)on1)c1ccncc1 (stereo not drawn),inactive
11,O=C(CCCN1C(=O)/C(=C/c2cccs2)SC1=S)Nc1ccc(O)cc1,inactive
12,O=C(CN1C(=O)S/C(=C\c2ccccc2Cl)C1=O)NC1C=CS(=O)(=O)C1 (stereo not drawn),inactive
13,Cc1ccc(NC(=S)Nc2ccc(F)cc2)cc1,inactive
14,COc1ccc(Cn2c(=S)[nH]c3cc(C(=O)N4CCCCC4)ccc3c2=O)cc1,inactive
15,OC(COc1ccc2ccccc2c1)CN1CCOCC1 (stereo not drawn),inactive
16,COc1ccccc1-c1noc(CSc2nc(C)cc(=O)[nH]2)n1,inactive
17,Clc1ccccc1CSc1nnc(-c2ccco2)c(-c2ccco2)n1,inactive
18,COc1ccc(C(=O)NC(=S)N2CCCCC2c2cccnc2)cc1OC (stereo not drawn),inactive
19,CN(Cc1cnccn1)C(=O)c1cc(COc2cccc(C(F)(F)F)c2)on1,inactive
20,O=C(CC(n1cncn1)C(Cl)(Cl)Cl)c1ccc([N+](=O)[O-])cc1 (stereo not drawn),inactive
21,Cc1ccc(O)c(CNc2nc3ccccc3[nH]2)c1,inactive
22,Cn1c(=O)c(=O)n(C)c2cc(S(=O)(=O)CCC(=O)N3CCCCC3)ccc21,inactive
23,COc1ccc(C2CC(c3cccs3)=NN2C(=O)COC(=O)c2cc3ccccc3cc2O)cc1OC (stereo not drawn),inactive

row,Structure (SMILES),Potency
1,COc1ccc(NCCc2ccccn2)cc1,inactive
2,O=C(Nc1ccccc1)c1ccc2c(c1)OCCCO2,inactive
3,O=C(/C=C/c1ccc([N+](=O)[O-])o1)NNC(=O)c1ccc(F)cc1,inactive
4,CC(=O)N1c2ccc(S(=O)(=O)N3CCCC(C(=O)Nc4cccc(F)c4)C3)cc2CC1C (stereo not drawn),inactive
5,CN(C)c1ccc(/C=C/C(=O)c2ccc(O)cc2)cc1[N+](=O)[O-],inactive
6,CCOc1ccccc1/C=N/Nc1nc2ccccc2o1,inactive
7,Cc1nc(-c2ccc(Cl)cc2)sc1C(=O)NN,3.55 µM (active)
8,COc1ccc(C(=O)CC(=O)c2ccc(C)cc2)c(O)c1,inactive
9,Cc1ccc(O)c(/C=N/NC(=O)COc2ccc3c(C)cc(=O)oc3c2)c1,inactive
10,COc1ccccc1NC(=O)CN1CCN(S(=O)(=O)c2ccc(Br)cc2)CC1,inactive
11,CC(=O)Nc1ccc(OCC(O)CN2CCN(c3ccccc3Cl)CC2)cc1 (stereo not drawn),inactive
12,Cc1cc(Br)ccc1NC(=S)NC1CCCC1,inactive
13,Cn1c(NC(=O)c2ccccc2)nc2ccccc21,inactive
14,Cc1nc(N2CCOCC2)sc1C(=O)NN,inactive
15,Cc1ccc(SCC(=O)c2sc(-c3ccccc3)nc2C)cc1,inactive
16,O=C(NC(=S)Nc1ccc(Cl)cc1Cl)C1CC1,inactive
17,CCN1CCN(c2nc(Nc3cc(OC)ccc3OC)nc(Nc3cc(OC)ccc3OC)n2)CC1,inactive
18,Cc1ccc(N(Cc2cc(=O)[nH]c3ccccc23)C(=O)CCl)cc1,inactive
19,O=C(N[C@@H](Cc1ccccc1)C(=O)OCc1ccccc1)c1nc[nH]c1C(=O)N[C@@H](Cc1ccccc1)C(=O)OCc1ccccc1,inactive
20,CCCN1CCn2c3c(c4cc(Br)ccc42)CCCC31 (stereo not drawn),inactive
21,Cc1ccc(CSc2nc(-c3ccccc3)c(C#N)c(=O)[nH]2)cc1,inactive
22,COc1ccc(C(=O)CSc2nnc(-c3ccco3)o2)cc1,inactive
23,O=c1[nH]nc(CSCc2ccccc2Cl)[nH]1,inactive

row,Structure (SMILES),Potency
1,COc1ccccc1NC(=O)C1CCN(C(=O)c2ccc(C(C)(C)C)cc2)CC1,inactive
2,Cc1cccnc1CC(C)NC(=O)c1cc(COc2cncc(Cl)c2)on1 (stereo not drawn),inactive
3,COC(=O)C1=C(C)N=C2SC(C)C(=O)N2C1/C=C/c1ccccc1 (stereo not drawn),11.2 µM (active)
4,CCCCNC(=O)CSc1nc2n[nH]c(C)c2c(=N)n1-c1cccc(Cl)c1C,inactive
5,O=c1c2ccccc2ncn1/N=C/c1ccccc1,inactive
6,O=c1[nH]c(N2CCOCC2)nc2ccccc12,inactive
7,COc1cccc(-n2c(SCC(=O)NC3CCCCC3)nc3n[nH]c(C)c3c2=N)c1,3.16 µM (active)
8,COc1ccc(CC(=O)N/N=C/c2cc([N+](=O)[O-])cc(Br)c2O)cc1,inactive
9,Cc1ccsc1/C=N/NC(=O)Cc1cc(=O)[nH][nH]1,inactive
10,O=C(Nc1nnc(C2CC2)s1)c1cc(Cl)sc1Cl,inactive
11,COc1cc2c(cc1NC(=O)CN1CCN(S(=O)(=O)c3ccc(F)cc3)CC1)oc1ccccc12,5.62 µM (active)
12,COc1ccc(S(=O)(=O)Nc2c(C)n(C)n(-c3ccccc3)c2=O)cc1,3.98 µM (active)
13,Cc1ccc(-n2c(SCC(=O)NCCC3=CCCCC3)nc3n[nH]c(C)c3c2=N)cc1Cl,inactive
14,O=S1(=O)CCOC[C@H](CC2CCCCC2)N1Cc1ccc(F)cc1,inactive
15,COc1ccc(-c2nnc(SCC(=O)c3cccs3)o2)c(OC)c1,inactive
16,CC(C(=O)O)N1C(=O)c2cccc3cccc1c23 (stereo not drawn),14.1 µM (active)
17,COCCN1C(=O)N(c2ccc(Cl)cc2)C(=O)C1CC(=O)Nc1cc(OC)cc(OC)c1 (stereo not drawn),inactive
18,Cc1cccc(N=C2NN=C(c3c[nH]c4ccccc34)CS2)c1,14.1 µM (active)
19,CC(C)(C)c1ccc(CN2C(=O)c3ccccc3S2(=O)=O)cc1,inactive
20,CC(C)OC(=O)c1c(NC(=O)c2ccco2)sc2c1CCCC2,inactive
21,Cc1ccc(-c2ccc(=O)n(CC(=O)NCCCN3CCCCC3)n2)cc1,3.55 µM (active)
22,CN(c1ccc(O)cc1)c1nc(-c2cccnc2)cs1,inactive
